# Reference: the supplement of paper PMC6522484
# ± gives the standard deviation of the averaged measurements.
# Assays:
# DLD1 [1] = assay: cell viability (CellTiter-Glo) relative to plate median (fraction of plate median); higher = more viable cells; conditions: 5 µM; treatment time 24 h; reporter: 7TFP
# In short: (§1)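 Signals from firefly luciferase or CellTiterGlo readouts were normalised well by well to the plate median using webcellHTS2, additively and with no log transformation. They came from colorectal cancer cell lines stably holding lentiviral TCF/Wnt firefly luciferase reporters (7TFP or TCF4/Wnt), treated with library compounds at a final 5 µM for 24 h. The mean of two independent replicates is given.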
# HCT116 = assay: as above; conditions: 5 µM; treatment time 24 h; reporter: TCF4/Wnt
# In short: as §1
# SW480 [2] = assay: as above; conditions: 5 µM; treatment time 24 h; reporter: 7TFP
# In short: as §1
# DLD1 [3] = assay: TCF/Wnt firefly luciferase reporter signal relative to plate median (fraction of plate median); higher = higher Wnt reporter signal; conditions: 5 µM; treatment time 24 h; reporter: 7TFP
# In short: as §1
# SW480 [4] = assay: as above; conditions: 5 µM; treatment time 24 h; reporter: 7TFP
# In short: as §1
structure (smiles),measurement,setting,value
O=C(/C=C/c1ccccc1)c1ccc(O)cc1,cell viability,DLD1 [1],0.834 ± 0.11
same,cell viability,HCT116,0.906 ± 0.047
same,cell viability,SW480 [2],0.898 ± 0.013
same,TCF/Wnt firefly luciferase reporter signal,DLD1 [3],0.88 ± 0.1
same,TCF/Wnt firefly luciferase reporter signal,SW480 [4],0.976 ± 0.2
COC1=CC(=O)C(O)=C/C1=C\C=C\c1ccccc1,cell viability,DLD1 [1],1 ± 0.013
same,cell viability,HCT116,1.06 ± 0.12
same,cell viability,SW480 [2],1 ± 0.057
same,TCF/Wnt firefly luciferase reporter signal,DLD1 [3],1.1 ± 0.064
same,TCF/Wnt firefly luciferase reporter signal,SW480 [4],0.905 ± 0.1
CC(=O)c1cc(CC=C(C)C)c(O)c(CC=C(C)C)c1,cell viability,DLD1 [1],1.05 ± 0.014
same,cell viability,HCT116,1.02 ± 0.035
same,cell viability,SW480 [2],0.95 ± 0.011
same,TCF/Wnt firefly luciferase reporter signal,DLD1 [3],1.08 ± 0.15
same,TCF/Wnt firefly luciferase reporter signal,SW480 [4],1.14 ± 0.064
c1ccc(-c2ccc(C(c3ccccc3)n3ccnc3)cc2)cc1 (stereo not given),cell viability,DLD1 [1],1.03 ± 0.035
same,cell viability,HCT116,1.01 ± 0.026
same,cell viability,SW480 [2],0.965 ± 0.011
same,TCF/Wnt firefly luciferase reporter signal,DLD1 [3],0.938 ± 0.016
same,TCF/Wnt firefly luciferase reporter signal,SW480 [4],0.923 ± 0.033
OC1(c2ccc(Cl)c(C(F)(F)F)c2)CCN(CCCC(c2ccc(F)cc2)c2ccc(F)cc2)CC1,cell viability,DLD1 [1],0.982 ± 0.14
same,cell viability,HCT116,1.08 ± 0.071
same,cell viability,SW480 [2],0.994 ± 0.023
same,TCF/Wnt firefly luciferase reporter signal,DLD1 [3],1.1 ± 0.21
same,TCF/Wnt firefly luciferase reporter signal,SW480 [4],0.931 ± 0.092
CC(=O)OC1CCC2(C)C(=CCC3C2CCC2(C)C(C(C)CCCC(C)C)CCC32)C1 (stereo not given),cell viability,DLD1 [1],1.04 ± 0.021
same,cell viability,HCT116,1.05 ± 0.12
same,cell viability,SW480 [2],0.964 ± 0.051
same,TCF/Wnt firefly luciferase reporter signal,DLD1 [3],1.11 ± 0.19
same,TCF/Wnt firefly luciferase reporter signal,SW480 [4],1.11 ± 0.15
O=C(O)c1ccccc1OP(=O)(O)O,cell viability,DLD1 [1],0.9465 ± 0.0035
same,cell viability,HCT116,0.9665 ± 0.0092
same,cell viability,SW480 [2],0.911 ± 0.028
same,TCF/Wnt firefly luciferase reporter signal,DLD1 [3],0.939 ± 0.042
same,TCF/Wnt firefly luciferase reporter signal,SW480 [4],0.932 ± 0.04
CC[C@@H]1C(=O)N(C)c2cnc(Nc3ccc(C(=O)N[C@H]4CC[C@H](N5CCN(CC6CC6)CC5)CC4)cc3OC)nc2N1C(C)C [Volasertib],cell viability,DLD1 [1],1 ± 0.036
same,cell viability,HCT116,0.666 ± 0.095
same,cell viability,SW480 [2],1.21 ± 0.078
same,TCF/Wnt firefly luciferase reporter signal,DLD1 [3],0.91 ± 0.17
same,TCF/Wnt firefly luciferase reporter signal,SW480 [4],1.06 ± 0.042
CC1=C(/C=C/C(C)=C/C=C/C(C)=C/C=C/C=C(C)/C=C/C=C(C)/C=C/C2=C(C)CCCC2(C)C)C(C)(C)CCC1 [beta-CAROTENE],cell viability,DLD1 [1],0.966 ± 0.0042
same,cell viability,HCT116,1 ± 0.064
same,cell viability,SW480 [2],0.984 ± 0.0014
same,TCF/Wnt firefly luciferase reporter signal,DLD1 [3],0.932 ± 0.018
same,TCF/Wnt firefly luciferase reporter signal,SW480 [4],0.983 ± 0.052
O=c1oc2c(O)c(O)cc3c(=O)oc4c(O)c(O)cc1c4c23,cell viability,DLD1 [1],1.03 ± 0.028
same,cell viability,HCT116,1.125 ± 0.0071
same,cell viability,SW480 [2],1.11 ± 0.028
same,TCF/Wnt firefly luciferase reporter signal,DLD1 [3],0.971 ± 0.055
same,TCF/Wnt firefly luciferase reporter signal,SW480 [4],1.045 ± 0.0071
CN1CCN(CCCN2c3ccccc3Sc3ccc(Cl)cc32)CC1,cell viability,DLD1 [1],1.02 ± 0.13
same,cell viability,HCT116,0.941 ± 0.098
same,cell viability,SW480 [2],1.09 ± 0.064
same,TCF/Wnt firefly luciferase reporter signal,DLD1 [3],1.03 ± 0.054
same,TCF/Wnt firefly luciferase reporter signal,SW480 [4],0.929 ± 0.042
CC(C)C[C@H](NC(=O)[C@@H]1CCCN1)C(=O)N1CCNC(=O)C1=O [Prolyl-leucyl-diketopiperazine],cell viability,DLD1 [1],1.02 ± 0.035
same,cell viability,HCT116,0.993 ± 0.011
same,cell viability,SW480 [2],0.984 ± 0.0042
same,TCF/Wnt firefly luciferase reporter signal,DLD1 [3],1.04 ± 0.13
same,TCF/Wnt firefly luciferase reporter signal,SW480 [4],1.025 ± 0.0071
COc1cc2cc3c4cc(OC)c(OC)cc4cc[n+]3c(C)c2cc1OC,cell viability,DLD1 [1],1 ± 0.067
same,cell viability,HCT116,0.959 ± 0.013
same,cell viability,SW480 [2],0.9305 ± 0.00071
same,TCF/Wnt firefly luciferase reporter signal,DLD1 [3],1.05 ± 0.16
same,TCF/Wnt firefly luciferase reporter signal,SW480 [4],1.01 ± 0.097
C[C@H]1[C@H](C)CC[C@]2(C(=O)O)CC[C@]3(C)C(=CC[C@@H]4[C@@]5(C)C[C@@H](O)[C@H](O)[C@@](C)(CO)[C@@H]5[C@H](O)C[C@]43C)[C@H]12,cell viability,DLD1 [1],1.01 ± 0.048
same,cell viability,HCT116,1.09 ± 0.099
same,cell viability,SW480 [2],0.985 ± 0.0085
same,TCF/Wnt firefly luciferase reporter signal,DLD1 [3],0.919 ± 0.05
same,TCF/Wnt firefly luciferase reporter signal,SW480 [4],1.045 ± 0.0071
OC(c1cc(C(F)(F)F)nc2c(C(F)(F)F)cccc12)C1CCCCN1 (stereo not given),cell viability,DLD1 [1],0.953 ± 0.033
same,cell viability,HCT116,1.005 ± 0.0071
same,cell viability,SW480 [2],1.02 ± 0.051
same,TCF/Wnt firefly luciferase reporter signal,DLD1 [3],1.18 ± 0.028
same,TCF/Wnt firefly luciferase reporter signal,SW480 [4],1.11 ± 0.057
CC(CN(C)C)CN1c2ccccc2Sc2ccccc21 (stereo not given),cell viability,DLD1 [1],1 ± 0.12
same,cell viability,HCT116,1.02 ± 0.065
same,cell viability,SW480 [2],1.06 ± 0.057
same,TCF/Wnt firefly luciferase reporter signal,DLD1 [3],0.997 ± 0.15
same,TCF/Wnt firefly luciferase reporter signal,SW480 [4],1.08 ± 0.071
CC12CCC(CC1=O)C2(C)C (stereo not given),cell viability,DLD1 [1],0.974 ± 0.037
same,cell viability,HCT116,0.941 ± 0.2
same,cell viability,SW480 [2],1.04 ± 0.05
same,TCF/Wnt firefly luciferase reporter signal,DLD1 [3],1.02 ± 0.061
same,TCF/Wnt firefly luciferase reporter signal,SW480 [4],0.969 ± 0.14
Cc1cc(O)c(C=O)c(O)c1C(=O)O,cell viability,DLD1 [1],0.939 ± 0.14
same,cell viability,HCT116,0.939 ± 0.064
same,cell viability,SW480 [2],0.957 ± 0.035
same,TCF/Wnt firefly luciferase reporter signal,DLD1 [3],1.09 ± 0.14
same,TCF/Wnt firefly luciferase reporter signal,SW480 [4],0.9475 ± 0.0035
NC(=O)c1ncn([C@@H]2O[C@H](CO)[C@@H](O)[C@H]2O)n1,cell viability,DLD1 [1],1.12 ± 0.035
same,cell viability,HCT116,1.04 ± 0.064
same,cell viability,SW480 [2],1.01 ± 0.021
same,TCF/Wnt firefly luciferase reporter signal,DLD1 [3],1.22 ± 0.23
same,TCF/Wnt firefly luciferase reporter signal,SW480 [4],0.986 ± 0.09
CC[C@H](/C=C/[C@@H](C)[C@H]1CC[C@H]2[C@@H]3CC=C4C[C@@H](O)CC[C@]4(C)[C@H]3CC[C@]12C)C(C)C,cell viability,DLD1 [1],1.04 ± 0.096
same,cell viability,HCT116,1.14 ± 0.14
same,cell viability,SW480 [2],1.03
same,TCF/Wnt firefly luciferase reporter signal,DLD1 [3],1.05 ± 0.014
same,TCF/Wnt firefly luciferase reporter signal,SW480 [4],1 ± 0.066
COc1ccc(-c2cc(=O)c3c(OC)c(OC)c(OC)c(OC)c3o2)cc1OC,cell viability,DLD1 [1],0.9 ± 0.064
same,cell viability,HCT116,0.914 ± 0.059
same,cell viability,SW480 [2],1.04 ± 0.067
same,TCF/Wnt firefly luciferase reporter signal,DLD1 [3],0.951 ± 0.034
same,TCF/Wnt firefly luciferase reporter signal,SW480 [4],0.992 ± 0.011
COC(=O)c1c(C)cc(O)cc1O,cell viability,DLD1 [1],0.999 ± 0.03
same,cell viability,HCT116,0.837 ± 0.23
same,cell viability,SW480 [2],1 ± 0.037
same,TCF/Wnt firefly luciferase reporter signal,DLD1 [3],1.15 ± 0.014
same,TCF/Wnt firefly luciferase reporter signal,SW480 [4],0.984 ± 0.11
CN/C(=N\CCSCc1nc[nH]c1C)NC#N,cell viability,DLD1 [1],1.04 ± 0.021
same,cell viability,HCT116,1.12 ± 0.042
same,cell viability,SW480 [2],1.04 ± 0.021
same,TCF/Wnt firefly luciferase reporter signal,DLD1 [3],1.12 ± 0.18
same,TCF/Wnt firefly luciferase reporter signal,SW480 [4],1.06 ± 0.042
C[C@]1(O)CC(=O)c2c(ccc3c2C(=O)c2cccc(O)c2C3=O)C1 [Tetrangomycin; Benzanthramycin; LL-AE-705-Y],cell viability,DLD1 [1],0.822 ± 0.019
same,cell viability,HCT116,0.978 ± 0.14
same,cell viability,SW480 [2],1 ± 0.067
same,TCF/Wnt firefly luciferase reporter signal,DLD1 [3],0.853 ± 0.065
same,TCF/Wnt firefly luciferase reporter signal,SW480 [4],1.01 ± 0.045
NC(=O)c1ccc([N+](=O)[O-])cc1Cl,cell viability,DLD1 [1],1.02 ± 0.047
same,cell viability,HCT116,1.1 ± 0.057
same,cell viability,SW480 [2],1 ± 0.014
same,TCF/Wnt firefly luciferase reporter signal,DLD1 [3],0.894 ± 0.19
same,TCF/Wnt firefly luciferase reporter signal,SW480 [4],0.967 ± 0.075
CCOC(=O)N1CCC(=C2c3ccc(Cl)cc3CCc3cccnc32)CC1,cell viability,DLD1 [1],0.987 ± 0.047
same,cell viability,HCT116,0.896 ± 0.064
same,cell viability,SW480 [2],0.962 ± 0.068
same,TCF/Wnt firefly luciferase reporter signal,DLD1 [3],1.08 ± 0.19
same,TCF/Wnt firefly luciferase reporter signal,SW480 [4],0.94 ± 0.032
CCCCCCCCCCCC[C@H](O)[C@@H]1CC[C@@H]([C@@H](O)CCCCCCCC(=O)CC[C@@H](O)CC2=C[C@H](C)OC2=O)O1 [annocherin],cell viability,DLD1 [1],0.904 ± 0.09
same,cell viability,HCT116,0.871 ± 0.082
same,cell viability,SW480 [2],0.921 ± 0.093
same,TCF/Wnt firefly luciferase reporter signal,DLD1 [3],0.843 ± 0.12
same,TCF/Wnt firefly luciferase reporter signal,SW480 [4],0.855 ± 0.32
CC(C)C[C@H]1C(=O)N2CCC[C@H]2C(=O)N1O [Cyclo(hydroxyleucylprolyl)],cell viability,DLD1 [1],0.978 ± 0.074
same,cell viability,HCT116,0.973 ± 0.081
same,cell viability,SW480 [2],0.988 ± 0.088
same,TCF/Wnt firefly luciferase reporter signal,DLD1 [3],0.949 ± 0.0042
same,TCF/Wnt firefly luciferase reporter signal,SW480 [4],1.05 ± 0.071
CC(=O)Nc1cccc(O)c1,cell viability,DLD1 [1],0.933 ± 0.17
same,cell viability,HCT116,1.1 ± 0.028
same,cell viability,SW480 [2],1.03 ± 0.021
same,TCF/Wnt firefly luciferase reporter signal,DLD1 [3],0.949 ± 0.14
same,TCF/Wnt firefly luciferase reporter signal,SW480 [4],0.939 ± 0.13
Nc1ncn([C@@H]2O[C@H](CO)[C@@H](O)[C@H]2O)c(=O)n1,cell viability,DLD1 [1],0.992 ± 0.011
same,cell viability,HCT116,0.945 ± 0.035
same,cell viability,SW480 [2],1.07 ± 0.092
same,TCF/Wnt firefly luciferase reporter signal,DLD1 [3],1.01 ± 0.13
same,TCF/Wnt firefly luciferase reporter signal,SW480 [4],1.085 ± 0.0071
